These results are taken from PubChem BioAssay (Tox21).

A number with no mark means an inactive call. Records with an inconclusive call do not appear. Calls of active or inactive are those of the source. Unless noted, the call rests on the fitted dose curve.

The nature of experiment [1]: Nuclear factor erythroid 2-related factor 2/antioxidant responsive element (Nrf2/ARE) small molecule agonists: qHTS cell viability counter screen in human keratinocytes (AID 1919968; active means well fitted curve in the direction sought with a large enough effect in the repeat runs; an effect the other way counts as inactive or inconclusive; further: nearly all actives have a fitted effect of over 55% in size; further: potency means the concentration at half of the fitted maximal effect). In outline: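 After a 5 h attachment period, ARE-reporter keratinocytes were dosed with compounds in DMSO and then cultured 23 h at 37 C. Cell viability came from CellTiter-Fluor signal read after a further 1 h.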

Experiment [2] addresses Gonadotropin-releasing hormone receptor (Homo sapiens) (UniProt P30968). The experiment in a line: Human gonadotropin-releasing hormone receptor (GnRHR) small molecule agonists, calcium flux assay in GnRHR-HEK293 cells (AID 1920063). Further: nearly all actives have a fitted effect of over 35% in size. The procedure, abridged: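 We seeded human GnRHR-expressing HEK293 cells for 18 hours, loaded them with calcium dye for an hour at 37 C, added test compounds, and recorded fluorescence intensity kinetically for three minutes.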
Background: Calcium flux is commonly read through the fluorescence of an indicator in the cells.

Experiment [3] deals with KiSS-1 receptor (Homo sapiens) (UniProt Q969F8). The experiment in a line: Human kisspeptin (KISS1R) small molecule agonists, calcium flux assay in KISS1R-HEK293 cells (AID 1920064; active means well fitted curve in the direction sought with a large enough effect in the repeat runs; an effect the other way counts as inactive or inconclusive). In outline:
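Kinetic calcium assay, 1 s sampling over 3 min at Ex/Em 480/540, in HEK293 cells engineered with human KISS1R; compounds delivered in DMSO after 1 h dye loading.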

Experiment [4] in a line: G protein-coupled receptor (GPCR) small molecule agonists, calcium flux assay: HEK293 wild type cell line counter screen (AID 1920065). The procedure, abridged: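 Calcium-sensitive dye, loaded 1 h at 37 C into cells cultured 18 h, reports compound-evoked calcium release as fluorescence (Ex/Em 480/540), measured over 3 min. Agonist mode; 15-point titrations, triplicate.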

The nature of experiment [5]: p53 small molecule agonists, cell-based qHTS assay with human liver microsomes (AID 1963577). The procedure, abridged:
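Compounds act here after metabolic activation: human liver microsomes and NADPH, both at 0.5 mg/mL final, were co-added to p53RE-bla cells. Incubation ran 16 h at 37 C, followed by LiveBLAzer detection.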
For orientation: Quantitative high-throughput screening tests each substance at several concentrations.

The nature of experiment [6]: p53 small molecule agonists, cell-based qHTS assay with rat liver microsomes (AID 1963578). The procedure, abridged:
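Read-out is beta-lactamase reporter fluorescence (LiveBLAzer, 2 h, room temperature, dark) in p53RE-bla cells treated 16 h at 37 C with compound, rat liver microsomes and NADPH, both 0.5 mg/mL final.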

Experiment [7] in a line: p53 small molecule agonists, cell-based qHTS assay with human liver microsomes: qHTS cell viability counter screen (AID 1963579). Further: nearly all actives have a fitted effect of over 45% in size. In outline: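 Cells carrying the p53 response-element beta-lactamase reporter are treated for 16 h at 37 C with test compounds in the presence of human liver microsomes and NADPH (both 0.5 mg/mL final); ATP-based CellTiter-Glo luminescence then reports viability.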

Experiment [8] can be described thus: p53 small molecule agonists, cell-based qHTS assay with rat liver microsomes: qHTS cell viability counter screen (AID 1963580). Further: nearly all actives have a fitted effect of over 45% in size. Further: potency means the concentration at half of the fitted maximal effect. The procedure, abridged:
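p53RE-bla HCT-116 cells (4,000/well) rested 5 h at 37 C, then given Tox21 compounds in DMSO with rat liver microsomes (0.5 mg/mL final) plus NADPH (0.5 mg/mL final) for 16 h at 37 C. Viability read by CellTiter-Glo luminescence after 30 min at room temperature.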

The nature of experiment [9]: p53 small molecule agonists, cell-based qHTS assay (AID 1963582; active means well fitted activation curve with a large enough effect in the signal ratio in the repeat runs, not every such curve was filed as active; the % refers to the signal ratio). In outline:
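In this cell-based concentration-response screen, a p53 response element drives beta-lactamase; cells received DMSO-borne compounds after 5 h culture and were incubated a further 16 h before FRET substrate development.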

A short description of experiment [10]: cAMP Responsive Elements (CRE) small molecule agonists, cell-based qHTS assay (AID 1963590). The procedure, abridged:
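A CRE-responsive beta-lactamase reporter in HEK 293T cells was used. Treatment ran 3 h at 37 C; detection used LiveBLAzer B/G FRET substrate for 2 h at room temperature.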

A short description of experiment [11]: cAMP Responsive Elements (CRE) small molecule antagonists, cell-based qHTS assay (AID 1963591; active means well fitted inhibition curve with a large enough effect in the signal ratio in the repeat runs, not every such curve was filed as active; the % refers to the signal ratio). In outline: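 HEK293T cells carrying a CRE-driven beta-lactamase reporter receive compound and NKH477 (0.25 uM final) for 3 h. Fluorescence from LiveBLAzer B/G FRET substrate is read after 2 h at room temperature.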
In experiment [12] the target is Beta-2 adrenergic receptor (Homo sapiens) (UniProt P07550). The experiment in a line: Adrenergic beta2 receptor (ADRB2) small molecule antagonists, cell-based qHTS assay (AID 1963592). Further: series mostly up to about 92 µM; nearly all actives have a fitted effect of over 50% in size. In outline: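 Cells (CHO, stable ADRB2 overexpression) incubated 18-20hr at 37C; compounds added from DMSO; agonist mix (1nM isoproterenol, 100uM IBMX, 25uM Ro-20-1724) added; 0.5hr RT; d2-cAMP and anti-cAMP-cryptate added; 1hr RT; 665/615 nm read.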
Sequence of Beta-2 adrenergic receptor (Homo sapiens) (P07550 whole entry, looked up): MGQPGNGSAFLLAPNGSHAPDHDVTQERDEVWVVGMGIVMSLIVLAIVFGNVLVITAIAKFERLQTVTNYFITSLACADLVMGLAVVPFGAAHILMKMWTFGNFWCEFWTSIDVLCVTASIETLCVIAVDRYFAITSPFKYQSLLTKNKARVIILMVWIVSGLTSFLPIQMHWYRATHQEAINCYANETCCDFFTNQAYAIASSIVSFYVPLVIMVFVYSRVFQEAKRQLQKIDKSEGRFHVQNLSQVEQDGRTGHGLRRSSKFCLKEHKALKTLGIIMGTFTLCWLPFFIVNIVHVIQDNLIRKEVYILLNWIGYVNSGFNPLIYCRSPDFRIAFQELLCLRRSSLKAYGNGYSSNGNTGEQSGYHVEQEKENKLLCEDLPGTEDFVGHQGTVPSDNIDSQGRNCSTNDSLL

For experiment [13], the target named is D(2) dopamine receptor (Homo sapiens) (UniProt P14416). The experiment in a line: Dopamine D2 receptor (DRD2) small molecule agonists, cell-based qHTS assay (AID 1963594). Further: nearly all actives have a fitted effect of over 35% in size. The procedure, abridged: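 HEK293 cells stably expressing DRD2 were cultured 24 h at 37 C, then given Ro20-1724 (0.1 mM final) and compounds for 10 min at room temperature. NKH477 (200nM) was then added for 30 min. cAMP was read by HTRF.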
Sequence of D(2) dopamine receptor (Homo sapiens) (P14416 whole entry, looked up): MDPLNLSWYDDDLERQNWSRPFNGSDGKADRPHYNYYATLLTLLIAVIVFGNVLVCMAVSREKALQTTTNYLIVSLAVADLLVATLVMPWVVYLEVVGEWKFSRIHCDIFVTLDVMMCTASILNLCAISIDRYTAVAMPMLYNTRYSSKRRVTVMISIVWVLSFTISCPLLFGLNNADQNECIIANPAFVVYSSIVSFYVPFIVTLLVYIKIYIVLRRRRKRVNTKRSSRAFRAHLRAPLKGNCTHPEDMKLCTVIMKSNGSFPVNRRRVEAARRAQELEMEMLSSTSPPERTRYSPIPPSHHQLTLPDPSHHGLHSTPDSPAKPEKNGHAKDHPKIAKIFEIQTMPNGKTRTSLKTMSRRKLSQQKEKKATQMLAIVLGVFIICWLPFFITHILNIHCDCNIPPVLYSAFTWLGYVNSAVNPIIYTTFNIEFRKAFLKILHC

Experiment [14] shares this target. The experiment in a line: Dopamine D2 receptor (DRD2) small molecule antagonists, cell-based qHTS assay (AID 1963595; active means well fitted inhibition curve with a large enough effect in the signal ratio in the repeat runs, with a control signal flat; the % refers to the signal ratio). The procedure, abridged:
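In this cell-based antagonist screen, compounds act for 10 min at room temperature before a 30 min challenge with 12 nM quinpirole and 200 nM NKH477. cAMP is quantified by HTRF competition in DRD2-HEK293 cells containing 0.1 mM Ro20-1724.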

Experiment [15] addresses 5-hydroxytryptamine receptor 2A (Homo sapiens) (UniProt P28223). The experiment in a line: 5-hydroxytryptamine receptor 2A (HTR2A) small molecule antagonists, cell-based qHTS assay (AID 1963586). Further: nearly all actives have a fitted effect of over 45% in size. In outline: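 Antagonist-mode intracellular calcium assay: DOI (4 nM) added after 5 min compound pre-incubation at room temperature to dye-loaded HTR2A-CHO cells. Fluorescence followed for 3 min, sampled every second.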

For experiment [16] the target is unchanged. The experiment in a line: 5-hydroxytryptamine receptor 2A (HTR2A) small molecule agonists, cell-based qHTS assay (AID 1963587). Further: nearly all actives have a fitted effect of over 30% in size. Further: potency means the concentration at half of the fitted maximal effect. In outline:
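HTR2A-CHO cells, plated 18 h at 37 C/5% CO2, dye-loaded 1 h at 37 C; compounds in DMSO added by pin tool (agonist mode). Intracellular calcium flux read as kinetic fluorescence on FDSS over 2 min at 1 s intervals.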

For experiment [17], the target named is Muscarinic acetylcholine receptor M1 (Homo sapiens) (UniProt P11229). The experiment in a line: Cholinergic receptor muscarinic 1 (CHRM1) small molecule antagonists, cell-based qHTS assay (AID 1963588). Further: nearly all actives have a fitted effect of over 40% in size. The procedure, abridged:
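CHRM1-CHO calcium-flux assay, antagonist mode. Cells were seeded 18 h, dye-loaded 1 h at 37 C and given compound for 5 min at RT, then acetylcholine was added at 50nM. FDSS fluorescence was read 3 min; 15 concentrations, three runs.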

Experiment [18] has the same target. The experiment in a line: Cholinergic receptor muscarinic 1 (CHRM1) small molecule agonists, cell-based qHTS assay (AID 1963589). Further: nearly all actives have a fitted effect of over 35% in size. In outline: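 Measures agonist-induced intracellular calcium rise. Stable human CHRM1 CHO line, 1 h dye load at 37 C, compounds from DMSO, kinetic fluorescence read.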
The nature of experiment [19]: p53 small molecule agonists, cell-based qHTS assay: qHTS cell viability counter screen (AID 1963581). Further: nearly all actives have a fitted effect of over 45% in size. The procedure, abridged:
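Following 5 h attachment, HCT-116 p53RE-bla cells took up compound for 16 h at 37 C; the reporter was read with B/G FRET substrate (2 h RT), and viability then via CellTiter-Glo ATP luminescence.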

Experiment [20] addresses Beta-2 adrenergic receptor (Homo sapiens) (UniProt P07550). The experiment in a line: Adrenergic beta2 receptor (ADRB2) small molecule agonists, cell-based qHTS assay (AID 1963593).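 Further: CHO cells stably overexpressing human ADRB2.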 In outline:
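CHO cells stably over-expressing ADRB2 were plated overnight at 37C, then dosed with compounds plus a stimulation mix containing 100uM IBMX and 25uM Ro-20-1724 for 0.5hr at room temperature. cAMP was measured by HTRF competition, 1hr.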
On the % scale 0 is the no-effect control and ±100 the full control effect.

Sequence of 5-hydroxytryptamine receptor 2A (Homo sapiens) (P28223 whole entry, looked up): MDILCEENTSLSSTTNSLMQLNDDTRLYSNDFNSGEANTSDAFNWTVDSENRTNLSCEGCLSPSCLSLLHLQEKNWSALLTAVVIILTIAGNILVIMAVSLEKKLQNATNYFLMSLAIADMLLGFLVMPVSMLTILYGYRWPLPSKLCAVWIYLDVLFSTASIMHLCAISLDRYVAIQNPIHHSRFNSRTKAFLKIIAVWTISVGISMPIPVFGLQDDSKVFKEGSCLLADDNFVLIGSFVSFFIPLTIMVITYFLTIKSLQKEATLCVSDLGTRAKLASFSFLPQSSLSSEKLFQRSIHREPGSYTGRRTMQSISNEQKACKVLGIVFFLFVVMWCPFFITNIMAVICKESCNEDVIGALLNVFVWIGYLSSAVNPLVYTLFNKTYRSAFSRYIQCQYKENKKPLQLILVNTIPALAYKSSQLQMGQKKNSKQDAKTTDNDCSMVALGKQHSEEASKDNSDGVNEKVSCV
Sequence of Gonadotropin-releasing hormone receptor (Homo sapiens) (P30968 whole entry, looked up): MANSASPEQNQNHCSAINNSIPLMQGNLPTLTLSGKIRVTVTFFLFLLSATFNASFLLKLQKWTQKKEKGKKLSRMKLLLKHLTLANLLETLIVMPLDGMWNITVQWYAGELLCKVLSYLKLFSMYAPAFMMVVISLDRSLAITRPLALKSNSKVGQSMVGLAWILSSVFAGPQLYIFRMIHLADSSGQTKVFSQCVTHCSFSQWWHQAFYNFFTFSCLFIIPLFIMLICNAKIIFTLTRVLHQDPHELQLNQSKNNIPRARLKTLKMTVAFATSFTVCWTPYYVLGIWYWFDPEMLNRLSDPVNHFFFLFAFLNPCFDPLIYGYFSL
Sequence of KiSS-1 receptor (Homo sapiens) (Q969F8 whole entry, looked up): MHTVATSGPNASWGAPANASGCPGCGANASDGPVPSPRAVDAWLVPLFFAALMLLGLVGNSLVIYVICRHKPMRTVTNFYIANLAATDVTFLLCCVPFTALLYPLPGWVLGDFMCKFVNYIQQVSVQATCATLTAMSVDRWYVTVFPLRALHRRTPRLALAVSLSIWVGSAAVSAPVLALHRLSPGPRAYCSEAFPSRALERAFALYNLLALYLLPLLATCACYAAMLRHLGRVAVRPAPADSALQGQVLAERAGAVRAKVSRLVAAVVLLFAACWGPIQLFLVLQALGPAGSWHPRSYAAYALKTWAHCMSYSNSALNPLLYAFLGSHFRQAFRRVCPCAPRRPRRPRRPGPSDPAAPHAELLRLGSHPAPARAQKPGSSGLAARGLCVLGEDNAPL
Sequence of Muscarinic acetylcholine receptor M1 (Homo sapiens) (P11229 whole entry, looked up): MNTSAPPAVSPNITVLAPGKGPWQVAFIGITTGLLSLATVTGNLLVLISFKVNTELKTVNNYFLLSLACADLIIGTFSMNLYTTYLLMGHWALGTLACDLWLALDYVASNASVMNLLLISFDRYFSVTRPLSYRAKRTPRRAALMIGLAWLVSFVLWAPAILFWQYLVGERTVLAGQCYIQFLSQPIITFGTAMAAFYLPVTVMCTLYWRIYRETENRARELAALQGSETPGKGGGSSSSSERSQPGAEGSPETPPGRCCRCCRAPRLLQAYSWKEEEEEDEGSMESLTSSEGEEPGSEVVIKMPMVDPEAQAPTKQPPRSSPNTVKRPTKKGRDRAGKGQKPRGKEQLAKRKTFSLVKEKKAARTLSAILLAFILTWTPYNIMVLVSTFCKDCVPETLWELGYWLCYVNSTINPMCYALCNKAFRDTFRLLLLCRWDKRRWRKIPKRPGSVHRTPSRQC

In the case of `C[C@]12CC[C@@H](O)C[C@@H]1CC[C@@H]1[C@@H]2CC[C@]2(C)C(=O)CC[C@@H]12`, the Potency result in [1], in experiment [2], in experiment [3], in experiment [4], in [5] and in experiment [6] was “inactive” throughout. Further, the Potency entry in [7], in experiment [8], in [9], in [10], in experiment [11] and in experiment [12] was “inactive” in each case. Further, the Potency entry in experiment [13] and in experiment [14] was “inactive” throughout.

Consider `ClCc1ccc(Cl)cc1Cl`, for which the Potency entry in experiment [1], in [2], in experiment [3], in [4], in [5] and in experiment [6] was “inactive” each time. Further, the Potency entry in experiment [7], in experiment [8], in experiment [15], in [16], in experiment [17] and in experiment [18] was “inactive” in each case. Besides, the Potency entry in experiment [10], in experiment [12], in experiment [13] and in experiment [14] was “inactive” in each case.

For the compound `O=C1c2ccccc2C(=O)c2ccccc21`, the activity change, negative = cytotoxicity is 8.6% [at 19 µM] in [1], 2.91% [at 13.5 µM] in experiment [7], 1.32% [at 13.5 µM] in experiment [8] and 5.09% [at 13.5 µM] in [19]. Further, the activity change in experiment [2] was -0.0358% [at 11.8 µM, hits give high values]. Further, the activation was 8.4% [at 15.8 µM] in [3]; 0.614% [at 11.8 µM] in [4]; 1.15% [at 13.5 µM] in experiment [5]; -4.38% [at 13.6 µM] in experiment [6]; -4.26% [at 15.9 µM] in experiment [16]; -2.22% [at 19 µM] in experiment [10]. Besides, in experiment [13], the activation is -2.1% [at 19 µM]. Further, in [17], the activity, negative = inhibition is 2.2% [at 12.6 µM]. For the same compound, the activity change, negative = inhibition is -5.21% [at 18.9 µM] in experiment [11] and -1.46% [at 18.9 µM] in [14].

With `NC1CCC(CC2CCC(N)CC2)CC1` (stereo not drawn), the figures for the Potency in experiment [1] and in experiment [16] were 23.9 µM (active) and 19.2 µM (active), respectively. The Potency result in experiment [2], in experiment [3], in experiment [4], in [5], in experiment [6] and in experiment [8] was “inactive” in each case. Also, the Potency entry in experiment [9], in experiment [15], in [17], in experiment [18], in experiment [10] and in experiment [12] was “inactive” throughout. The Potency result in experiment [20], in [13] and in experiment [14] was “inactive” each time.

In the case of `CCOC(=O)COc1cc(-c2nn(C)c(OC(F)F)c2Cl)c(F)cc1Cl`, the Potency result in experiment [1], in experiment [2], in [3], in experiment [4], in [5] and in experiment [6] was “inactive” each time. For the same compound, the Potency entry in experiment [7], in experiment [8], in [15], in experiment [16], in experiment [18] and in experiment [12] was “inactive” in each case. Moreover, in experiment [14], the Potency result was “inactive”.

For `CCC1(c2ccccc2)C(=O)N=C(O)NC1=O` (stereo not drawn), the Potency result in experiment [1], in experiment [2], in [3], in experiment [4], in [5] and in [6] was “inactive” in each case. In addition, the Potency result in experiment [7], in [8], in [9], in experiment [10], in experiment [11] and in experiment [12] was “inactive” each time. The Potency entry in experiment [20] and in experiment [13] was “inactive” throughout.

On to `OCCCBr`, for which the Potency entry in experiment [1], in experiment [2], in experiment [3], in experiment [4], in experiment [5] and in experiment [6] was “inactive” throughout. Further, the Potency result in [9], in experiment [15], in experiment [16], in experiment [17], in experiment [10] and in experiment [11] was “inactive” throughout. The Potency result in experiment [12] and in [14] was “inactive” throughout. In addition, the Potency in experiment [8] is 1.45 µM (active).

For `Cn1[nH]nnc1=S`, the Potency result in [1], in experiment [2], in [3], in experiment [4], in experiment [5] and in experiment [6] was “inactive” throughout. Also, the Potency entry in [8], in experiment [19], in experiment [15], in experiment [16], in experiment [17] and in experiment [18] was “inactive” in each case. For the same compound, the Potency entry in [10], in [11], in experiment [13] and in experiment [14] was “inactive” each time.

Take `CC1=C(C(=O)O)N2C(=O)[C@@H](N)[C@H]2SC1`: the activity change, negative = cytotoxicity was 0.0817% [at 19 µM] in experiment [1], 0.455% [at 13.5 µM] in [7] and 4.3e-05% [at 13.5 µM] in experiment [8]. The activity change in experiment [2] was 0.673% [at 11.8 µM, hits give high values]. In addition, the activation is 0.11% [at 15.8 µM] in [3]; -0.375% [at 11.8 µM] in [4]; -0.214% [at 13.5 µM] in experiment [5]; -0.0529% [at 13.6 µM] in experiment [6]; 0.428% [at 13.5 µM] in [9]; 1.93% [at 15.9 µM] in experiment [16]. In addition, the activation was 0% [at 15.8 µM] in [18], -0.165% [at 19 µM] in [10] and 0.75% [at 19 µM] in experiment [20]. Also, the activity, negative = inhibition in [15] is 25.1% [at 12.7 µM]; in experiment [17], -6.26% [at 12.6 µM]. In addition, the activity change, negative = inhibition is -4.67% [at 18.9 µM] in [11], 2.77% [at 19 µM] in [12] and -2.19% [at 18.9 µM] in experiment [14].
